# G9a inh: qHTS Assay for Inhibitors of Histone Lysine Methyltransferase G9a; Potency, µM (highest dose often 102 µM), without a hit: at the top dose activity, negative = inhibition, usual class: inhibitors; 350,000 compounds, 8.8% hits; Histone-lysine N-methyltransferase EHMT2 (Homo sapiens), Q96KQ7; AID 504332, 2011; G9a H3K9 monomethylation, AlphaScreen, 2 h; note: % is set by controls: 0 for no effect and ±100 for the full control effect; nearly all actives have a fitted effect of over 75% in size
#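 Compounds were preincubated with 20 nM G9a for 15 min, after which biotinylated H3K9 peptide (500 nM) and SAM (20 uM) started a 2 h room-temperature reaction. Monomethylated product was quantified by antibody-based AlphaScreen chemiluminescence.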
# Sfp inh: qHTS Assay for Inhibitors of Bacillus subtilis Sfp phosphopantetheinyl transferase (PPTase); Potency, µM, without a hit: largest response in the series, negative = inhibition, most hits filed as inhibitors; 310,000 compounds, 3.5% hits; Biochemical Sfp PPTase activity, qHTS;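 note: the enzyme is Sfp with the accession as filed and its product quenches rhodamine fluorescence; 0% = enzyme reaction without inhibitor and -100% = no enzyme wells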
#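 Reaction rates are the 30-min fluorescence difference (ex 525, em 598 nm) in wells containing 15 nM Sfp, 5 uM rhodamine-CoA and 12.5 uM BHQ-2-YbbR at pH 7.6 with 10 mM MgCl2.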
# JMJD2A Tudor: qHTS Assay for Inhibitors of JMJD2A-Tudor Domain; Lysine-specific demethylase 4A (Homo sapiens), O75164; AlphaScreen JMJD2A-Tudor / H3K4me3 peptide binding; Potency, µM (highest dose often 114 µM), without a hit: at the top dose activity change, negative = inhibition, actives largely listed as inhibitors; 390,000 compounds, 4.4% hits; AID 504339, 2011; note: % is set by controls: 0 for no effect and ±100 for the full control effect; nearly all actives have a fitted effect of over 50% in size
# HP1b binding inh: HTS for Inhibitors of HP1-beta Chromodomain Interactions with Methylated Histone Tails; 390,000 compounds, 0.56% hits; AID 540317, 2011; Potency, µM (titrated, usually from 114 µM), for the others: at the highest dose activity change, negative = inhibition, actives largely listed as inhibitors; Chromobox protein homolog 1 (Homo sapiens), P83916; AlphaScreen HP1-beta / biotin-H3K9me3 peptide binding; note: nearly all actives have a fitted effect of over 70% in size
#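 AlphaScreen: HP1-beta (50 nM) preformed 30 min with biotin-H3(1-18)K9me3 peptide (50 nM) in PBS pH 7.4, 0.01% Tween-20. Compound added for 30 min at RT, then streptavidin donor/nickel chelate acceptor beads (10 ug/mL) for 30 min.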
# 12-LOX inh: Primary qHTS assay for inhibitors of human arachidonate 12S-lipoxygenase (ALOX12): Round 2; purified 12hLO, xylenol orange hydroperoxide absorbance; Potency, µM (titrated, usually from 108 µM), inactives show at the top dose activity change, negative = inhibition, actives largely listed as inhibitors; 580,000 compounds, 1.1% hits; AID 1671190, 2021; note: % is set by controls: 0 for no effect and ±100 for the full control effect
#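 Purified human 12hLO (150 nM final) in 25 mM Hepes, 0.01% Triton X-100, pH 7.0 was preincubated 15 min at room temperature with compound. Then 40 uM arachidonic acid was added, 30 min. Hydroperoxide was read by Fe-XO absorbance ratio 573/405 nm.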
# BAZ2B block: qHTS Assay for Inhibitors of BAZ2B. 360,000 compounds, 4.4% hits. AID 504333, 2011. AlphaScreen BAZ2B-H3K14Ac peptide displacement. Bromodomain adjacent to zinc finger domain protein 2B (Homo sapiens), Q9UIF8. Potency, µM (doses to about 114 µM), for the others: at the top dose activity change, negative = inhibition, usual class: inhibitors; note: % is set by controls: 0 for no effect and ±100 for the full control effect; nearly all actives have a fitted effect of over 60% in size
# Target sequence (Q9UIF8 whole entry, looked up, the tested form may be a part): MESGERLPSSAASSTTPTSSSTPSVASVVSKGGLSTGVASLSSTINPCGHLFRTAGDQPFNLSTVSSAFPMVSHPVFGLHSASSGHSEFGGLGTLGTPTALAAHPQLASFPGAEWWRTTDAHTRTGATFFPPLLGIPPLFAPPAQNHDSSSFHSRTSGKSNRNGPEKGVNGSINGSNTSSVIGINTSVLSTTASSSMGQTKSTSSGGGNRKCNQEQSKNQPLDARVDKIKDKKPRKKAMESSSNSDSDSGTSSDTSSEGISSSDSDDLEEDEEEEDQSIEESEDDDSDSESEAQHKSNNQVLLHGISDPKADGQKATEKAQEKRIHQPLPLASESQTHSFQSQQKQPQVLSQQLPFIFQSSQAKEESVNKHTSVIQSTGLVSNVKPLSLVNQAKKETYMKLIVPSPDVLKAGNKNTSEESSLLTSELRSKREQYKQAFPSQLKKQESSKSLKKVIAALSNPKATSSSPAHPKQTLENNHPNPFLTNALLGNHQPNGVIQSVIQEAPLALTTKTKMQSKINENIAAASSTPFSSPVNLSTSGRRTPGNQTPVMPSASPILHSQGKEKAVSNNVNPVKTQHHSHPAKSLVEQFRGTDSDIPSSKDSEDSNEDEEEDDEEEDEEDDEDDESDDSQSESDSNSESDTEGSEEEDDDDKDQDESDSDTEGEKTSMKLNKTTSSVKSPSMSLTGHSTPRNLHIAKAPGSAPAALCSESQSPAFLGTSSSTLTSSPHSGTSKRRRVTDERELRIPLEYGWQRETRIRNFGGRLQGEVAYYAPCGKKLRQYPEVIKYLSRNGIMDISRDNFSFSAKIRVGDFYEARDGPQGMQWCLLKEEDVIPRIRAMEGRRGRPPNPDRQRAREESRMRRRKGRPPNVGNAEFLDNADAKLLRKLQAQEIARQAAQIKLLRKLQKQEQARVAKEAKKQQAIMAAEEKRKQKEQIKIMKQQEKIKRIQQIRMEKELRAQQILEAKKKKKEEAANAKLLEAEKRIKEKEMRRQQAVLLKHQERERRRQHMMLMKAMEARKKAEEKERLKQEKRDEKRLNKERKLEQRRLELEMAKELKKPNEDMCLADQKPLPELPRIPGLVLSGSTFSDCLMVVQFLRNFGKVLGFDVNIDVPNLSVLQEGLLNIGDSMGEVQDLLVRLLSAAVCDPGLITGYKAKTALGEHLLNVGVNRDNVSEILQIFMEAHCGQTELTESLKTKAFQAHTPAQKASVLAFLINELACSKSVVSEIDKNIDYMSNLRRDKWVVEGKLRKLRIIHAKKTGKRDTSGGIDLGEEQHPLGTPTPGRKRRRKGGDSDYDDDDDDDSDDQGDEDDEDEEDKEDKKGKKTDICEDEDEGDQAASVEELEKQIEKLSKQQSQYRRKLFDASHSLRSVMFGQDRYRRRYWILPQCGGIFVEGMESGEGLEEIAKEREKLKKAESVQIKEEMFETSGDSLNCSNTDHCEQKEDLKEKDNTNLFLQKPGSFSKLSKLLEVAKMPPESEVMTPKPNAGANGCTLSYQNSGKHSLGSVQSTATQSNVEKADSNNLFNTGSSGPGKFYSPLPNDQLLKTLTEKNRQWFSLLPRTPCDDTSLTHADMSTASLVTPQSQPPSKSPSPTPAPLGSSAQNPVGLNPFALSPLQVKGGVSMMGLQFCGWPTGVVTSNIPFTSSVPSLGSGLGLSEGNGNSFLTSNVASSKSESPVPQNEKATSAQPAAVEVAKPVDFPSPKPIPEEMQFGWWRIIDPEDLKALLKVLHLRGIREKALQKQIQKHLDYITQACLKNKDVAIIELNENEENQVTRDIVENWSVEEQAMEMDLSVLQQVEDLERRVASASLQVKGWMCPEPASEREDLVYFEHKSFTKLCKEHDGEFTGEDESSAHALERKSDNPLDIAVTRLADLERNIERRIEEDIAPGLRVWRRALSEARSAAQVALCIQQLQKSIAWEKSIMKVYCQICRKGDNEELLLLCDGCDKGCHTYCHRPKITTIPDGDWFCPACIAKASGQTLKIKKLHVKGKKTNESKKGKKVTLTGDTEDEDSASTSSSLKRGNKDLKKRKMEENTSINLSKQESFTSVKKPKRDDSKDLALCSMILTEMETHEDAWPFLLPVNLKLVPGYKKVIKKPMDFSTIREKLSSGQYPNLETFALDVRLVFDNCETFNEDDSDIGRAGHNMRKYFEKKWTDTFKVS
#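 Inhibition is scored as reduced AlphaScreen emission. The BAZ2B/b-H3(5-23)K14Ac complex (50 nM each) in PBS pH 7.4, 0.01% Tween-20 meets compound (up to 110 uM) for 30 min at RT before bead addition.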
# The depositor's hits bear a star; ? = inconclusive; . = no result given; [ ] = remark or other dose. Most compounds without a hit are left out; they make up all but 8.7% or so of the library. Calls come from the whole dose curve; as a rule, active = well fitted curve in the direction sought with a large enough effect; inconclusive = small, poorly fitted or top-dose-only effect, or another doubt; inactive = no such curve, though single readings can be large; an effect the other way counts as inactive or inconclusive. Potency is the fitted concentration of half-maximal effect.
SMILES,G9a inh,Sfp inh,JMJD2A Tudor,HP1b binding inh,12-LOX inh,BAZ2B block
COc1cc(C2=NOC(C(=O)Nc3ccc4c(c3)OCO4)C2)cc(OC)c1OC (stereo not drawn),25µM*,-3%,-34%,10%,3%,-35%
COc1ccc(CCN2C(=O)CC(Cc3ccc(C)cc3)C2=O)cc1OC (stereo not drawn),-2%[0.501 µM],11%,10µM*,-6%,-12%,1%
COc1ccc(C(=O)N2CCN(c3cc(-c4cccs4)[nH]n3)CC2)cc1,.,.,.,.,30%,.
Cn1c(=O)cc(C(=O)NC2CCCc3c2[nH]c2ccccc32)c2ccccc21 (stereo not drawn),.,.,.,.,40µM*,.
O=[N+]([O-])c1cccc(-c2nnc3cccc(Cl)n23)c1,-42%,8%,-22%,54%,0%,10%
CCN(CC)S(=O)(=O)c1ccc(Oc2ccccc2)c(NC(=O)c2cnccn2)c1,.,.,.,.,-30%,.
O=C(CCN1CCN(c2ccccc2F)CC1)Nc1ccc(F)cc1,4%[0.501 µM],6%,9%,50%,11%,-6%
O=C(N[C@@H]1CN(Cc2ccc(F)cc2F)C[C@H]1CO)c1cnccn1,.,.,.,.,13%,.
Cc1cc2c(cc1NS(=O)(=O)c1cccc(C#N)c1)n(C)c(=O)c(=O)n2C,10µM*,.,-8%,62%,-8%,-16%
COc1ccc(C(CC(=O)N2CCN(c3ccccc3)CC2)c2c(OC)cc(OC)c3c(-c4ccccc4)cc(=O)oc23)cc1 (stereo not drawn),?,7%,.,.,.,40µM*
CC(=O)C1=C(O)C(=O)N(CC(=O)O)C1c1ccccc1Cl (stereo not drawn),50µM*,-6%,?,23%,.,71µM*
COc1ccc(O[C@H]2C=C[C@@H](c3ccccc3)O[C@H]2CO/N=C(/C)CCC(=O)OC[C@@H]2O[C@H](c3ccccc3)C=C[C@@H]2Oc2ccc(OC)cc2)cc1,.,-7%,.,.,.,.
Cc1noc(C)c1CN1CCOC[C@H](O)C1,.,.,.,.,24%[176 µM],.
CCCCCn1cnc2c1c(=O)[nH]c(=O)n2CCCC,.,.,.,.,-10%,.
CCOc1ccc(OCCN2CCCCC2)cc1,7.9µM*,-17%,10µM*,-11%,-22%,56µM*
N#Cc1c(N)oc(-c2ccccc2)c1-c1ccccc1,?,7%,-13%,40%,?,-23%
Cc1ccc(NC(=O)NC2CCN(C(=O)N3CC4CC(C3)[C@H]3CCCC(=O)N3C4)CC2)cc1C (stereo partly drawn),.,.,.,.,7%,.
COc1cc(C2(c3ccc(O)c(OC)c3)C(=O)Nc3c(C)cc(Br)cc32)ccc1O,.,.,?,-19%,25µM*,.
O=C(Nc1cccc(-c2csc(Nc3ccccc3)n2)c1)c1cc([N+](=O)[O-])cc(C(F)(F)F)c1,50µM*,7%,-35%,16%,-2%,-12%
CC(C)c1ccc(S(=O)(=O)N2CCC(Oc3ncccc3C(=O)N(C)C)C2)cc1 (stereo not drawn),.,.,.,.,41%,.
CCOc1ccc(-c2cc3c(=O)n(CCNC(=O)c4ccc5c(c4)OCO5)ccn3n2)cc1,.,.,.,.,5%,.
Cc1ccc(/C=N/NC(=O)c2cc(-c3ccc(C)o3)[nH]n2)cc1,17%,21%,-12%,4%,-8%,-11%
O=C(OCc1nnnn1-c1ccccc1)C1(c2ccccc2)CCCC1,.,.,.,.,-32%,.
CCN(CC)CCn1c(O)c(N=O)c2ccccc21,-43%,8%,-12%,16%,-30%,-1%
N#Cc1ccc([S+](=O)([O-])N2CCC3(CC2)OCCN(CC2CCOCC2)C3=O)cc1,.,.,.,.,16%[176 µM],.
SMILES,G9a inh,Sfp inh,JMJD2A Tudor,HP1b binding inh,12-LOX inh,BAZ2B block
CCc1cccc(CC)c1NC(=O)c1ccccc1SC,.,.,.,.,-16%,.
COc1ccc(-c2[nH]c(-c3ccc(C)cc3)nc2SCC(=O)Nc2nccs2)cc1,45µM*,10%,?,?,-4%,?
O=c1c2ccc(F)cc2ncn1Cc1coc(-c2cccs2)n1,.,.,.,.,3%,.
COc1ccc(N2C(=O)CC(Sc3nnc(-c4ccccc4F)n3C)C2=O)cc1 (stereo not drawn),11µM*,1%,-22%,-13%,-3%,-9%
CC(=O)NC(=S)Nc1sc2c(c1C#N)CCCCC2,45µM*,50µM*,-24%,-12%,-30%,4%
N#CC1=C(N)Oc2cc(O)ccc2C1c1cccs1 (stereo not drawn),56µM*,?,-3%,28%,?,-3%
Nc1nnc(SCC(=O)OCC(=O)Nc2ccccc2)s1,.,6%,-3%,30%,0%,7%
CC(C)c1ccc2oc(-c3cc(N)ccc3O)nc2c1,?,-5%,?,-13%,?,-8%
NC(=O)c1ccsc1N,-8%[0.501 µM],20µM*,.,.,.,-15%
COc1ccc(NC(=S)NN2C(C)CCCC2C)cc1 (stereo not drawn),?,13%,-9%,34%,?,1%
Cc1ccc(S(=O)(=O)N/N=C/c2cccc3nccnc23)cc1,.,-17%,2%,61%,?,-8%
CN1CCN(CCCCOc2ccc(Br)cc2)CC1,4.5µM*,-33%,20µM*,?,?,56µM*
Cc1ccc2ccc(C(Nc3cccc(C(F)(F)F)c3)c3cccnc3)c(O)c2n1 (stereo not drawn),10µM*,14%,?,5%,?,-25%
CC(C)C(=O)N(c1ccc2oc(=O)sc2c1)S(=O)(=O)c1cccs1,35µM*,?,-26%,27%,?,-36%
COCCN1C(=O)/C(=C/c2ccc(OCc3ccc(C(=O)O)cc3)c(OC)c2)SC1=Nc1ccccc1,50µM*,-29%,?,-22%,?,56µM*
Cc1ccc2cc(COC(=O)c3ccncc3)c(=O)[nH]c2c1,50µM*,-9%,-14%,8%,148%[57.4 µM],12%
Oc1ccc(-c2csc(Nc3ncccn3)n2)c(O)c1,-8%,50µM*,3%,51%,-11%,.
COCC(=O)N(Cc1cc2cc(OC)ccc2[nH]c1=O)c1ccccc1OC,-28%,0%,8%,26%,0%,5%
O=C(Nc1nnc(-c2ccc3c(c2)CCCC3)o1)C1CCCCC1,2%,30%,-12%,44%,25%[57.4 µM],-1%
COc1ccc(C(=O)n2nc(-c3ccco3)nc2N)cc1,18µM*,14%,?,-12%,?,-10%
CCc1nnc(N/N=C/c2cccs2)n1N,50µM*,?,-12%,35%,-16%,-6%

# Compound activity deposited in PubChem by National Center for Advancing Translational Sciences (NCATS).
